We go through eight compounds from PubChem BioAssay (NCI).

Holding throughout (test): NCI-60 one-dose screen, 48 h (100 = growth as untreated, 0 = no growth, -100 = all killed)
Details in all cases: 10 µM unless noted

Assay [1] has as its system HCT-15 colon.
Assay [2] has as its system HT29 colon.
For assay [3], the system named is SNB-75 CNS.
Assay [4] relates to SNB-19 CNS.
Assay [5] has as its system U251 CNS.
Assay [6] relates to PC-3 prostate.
In assay [7] the test system is SK-MEL-5 melanoma.
Assay [8] relates to UACC-62 melanoma.
Assay [9] concerns LOX IMVI melanoma.
Assay [10] concerns SK-MEL-28 melanoma.
Assay [11] deals with SK-MEL-2 melanoma.
For assay [12], the system named is EKVX NSCLC.
Assay [13] has as its system SN12C renal.
Assay [14] has as its system UO-31 renal.
In assay [15] the test system is TK-10 renal.
Assay [16] relates to ACHN renal.
The subject of assay [17] is CAKI-1 renal.
Assay [18] has as its system A498 renal.
Assay [19] relates to CCRF-CEM leukemia.
Assay [20] concerns MOLT-4 leukemia.

Compounds without any hit were thinned out: in the full panel of roughly 83,000, 20% have a hit.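 How to read the values: 0–100, growth inhibition (40 = 60% inhibited); 0, no net growth; -100 to 0, cell death (-40 = 40% of starting cells died; -100 = all dead).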 Unmarked numbers belong to inactive results. The source made the active and inactive calls. How the source made its calls: active means growth percent below 10; inactive means the rest.

As for `Cn1c(=O)c2c(nc(NC3=NS(=O)(=O)c4ccccc43)n2Cc2ccccc2)n(C)c1=O`, the growth in assay [1] was 98.4%; in assay [2] it was 111%; in assay [3], 93.1%; in assay [4], 96.1%; in [5], 104%; in assay [6], 95.4%. In addition, the growth is 99.4% in assay [7]; 91.5% in [8]; 95.6% in [9]; 107% in [10]; 99.7% in assay [11]; 91.5% in [12]. The growth was 93% in assay [13]; 81.2% in assay [14]; 143% in assay [15]; 97.5% in [16]; 83.7% in assay [17]; 60.4% in assay [18]. Also, the results for the growth in assay [19] and in [20] were 104% and 106%, respectively.

Take `COc1ccc2[nH]cc(-c3nc(-c4cn(C)c5ccncc45)cs3)c2c1`: the growth in [1] was -47.7% (active); in [2], -33.6% (active); in [3] it was 110%; in assay [4] it was 14.6%; in assay [5] it was -71.5% (active); in [6] it was 48.5%. Also, the growth in assay [7] was 50.2%; in [8], 101%; in assay [9], -88.3% (active); in assay [10], 91.4%; in assay [11] it was 93%; in [12], -14.1% (active). The growth in [13] was 96.2%; in assay [14] it was 77.6%; in [15] it was 78.6%; in assay [16] it was 83.9%; in [17], 67.2%; in assay [18], 89.1%. The growth in assay [19] is -20.3% (active); in assay [20], 63%.

With `Nc1ncnc2c1c(-c1ccc(Oc3ccccc3)cc1)nn2CC1SSCC1O` (stereo not given), the growth in assay [1] was 65.3%; in assay [2], 39.2%; in [3], 43.5%; in [4], 45.5%; in [5] it was 39.7%; in [6], 61.7%. Moreover, the growth in assay [7] was -42.9% (active); in assay [8] it was -76.1% (active); in assay [9], 19.2%; in [10], 2.15% (active); in assay [11], 56.8%; in assay [12], 4.11% (active). Further, the growth is 49.1% in assay [13]; -3.62% (active) in assay [14]; 8.91% (active) in [15]; 25.9% in assay [16]; 42.5% in assay [17]; 27.8% in assay [18]. The growth in [19] was 9.92% (active); in assay [20], -33.3% (active).

For `COc1ccc2nc(Cl)c(/C=C/C(=O)c3ccc(NC(=O)CSc4nnc(-c5ccc(Cl)c(Cl)c5)n4-c4ccccc4)cc3)cc2c1`, the growth in [1] is 105%; in assay [2] it was 90.1%; in [3], 84.1%; in assay [4] it was 91.3%; in assay [5] it was 87.4%; in assay [6], 72.5%. For the same compound, the growth is 94.5% in assay [7]; 86.2% in [8]; 97.6% in [9]; 107% in [10]; 87.6% in [11]; 93.2% in [12]. Besides, the growth is 88.2% in assay [13]; 79.3% in [14]; 100% in assay [15]; 103% in assay [16]; 77.6% in assay [17]; 87% in assay [18]. Besides, the growth in assay [19] is 90.8%; in [20], 86.4%.

`CCc1cccc(Sc2cc(C(=O)N3Cc4ccc(OCCN(C)C)cc4C3)ccc2O)c1`: the growth is 30.7% in assay [1]; 103% in assay [2]; 121% in [3]; 71.2% in [4]; 54.9% in [5]; 54.6% in assay [6]. The growth was 26.5% in [7]; 66.5% in [8]; 46.7% in assay [9]; 90.8% in assay [10]; 88.2% in assay [11]; 39.2% in [12]. Besides, the growth in assay [13] is 63.9%; in assay [14], 56.5%; in assay [15], 63.2%; in assay [16] it was 58.2%; in assay [17], 83.5%; in assay [18], 42.2%. For the same compound, the growth in [19] is 29.2%; in assay [20], 25%.

Take `C=C1C(=O)O[C@H]2[C@H]1CC/C(COC(=O)NCCCCCCCCNC(=O)OC/C1=C/CC[C@@]3(C)O[C@H]3[C@H]3OC(=O)C(=C)[C@@H]3CC1)=C\CC[C@@]1(C)O[C@@H]21`: the growth was -83.9% (active) in assay [1]; -67.1% (active) in assay [2]; -19.8% (active) in assay [3]; 6.51% (active) in assay [4]; -48.2% (active) in assay [5]; -64.3% (active) in assay [6]. The growth was -85.3% (active) in assay [7]; -70.8% (active) in assay [8]; -78.2% (active) in assay [9]; -75.3% (active) in [10]; -57.5% (active) in assay [11]; -82.4% (active) in assay [12]. Further, the growth in assay [13] is -68.7% (active); in assay [14], -92.4% (active); in assay [15], -97.9% (active); in assay [16], -93.2% (active); in assay [17], -90.1% (active); in [18] it was -88.7% (active). The growth in [19] was -47.3% (active); in [20], -27.5% (active).

Turning to `CC1(C)OC(=O)C(=Cc2cccc(Br)c2)C(=O)O1`, the growth was 108% in [1]; 92.9% in assay [2]; 94.4% in assay [3]; 105% in [4]; 92.9% in assay [5]; 89.5% in assay [6]. The growth was 94.8% in assay [7]; 101% in [8]; 101% in assay [9]; 119% in [10]; 103% in [11]; 100% in [12]. Also, the growth in assay [13] is 101%; in [14] it was 92.9%; in [15] it was 101%; in assay [16], 117%; in assay [17], 100%; in assay [18], 94.2%. Also, the growth was 93.2% in assay [19] and 89.9% in [20].

As to `CC1COCC(C)N1C1=C(Cl)C(=O)c2ccccc2C1=O` (stereo not given), the growth in assay [1] was 36.6%; in [2] it was 89.7%; in assay [3], 120%; in [4], 96.4%; in assay [5], 45.6%; in [6], 47.2%. The growth was 66.5% in assay [7]; 76.6% in assay [8]; 7.84% (active) in assay [9]; 87% in assay [10]; 23.9% in assay [11]; 89.9% in assay [12]. Moreover, the growth in [13] was 81.7%; in assay [14], 59%; in [15], 75.7%; in assay [16], 28.9%; in assay [17], 65.4%; in assay [18], 109%. For the same compound, the growth in assay [19] was 19.4%; in [20] it was 9.7% (active).
